Assay outcomes deposited in PubChem BioAssay by several laboratories.
A3G deaminase: APOBEC3G (human) deaminase inhibition. inhibition, % at 20 µM. Q9HC16. recombinant A3G, ssDNA deamination FAM/TAMRA fluorescence. 0.28% of 330,000 active;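 active = inhibition of at least 40% at 20 µM, with no more than 30% in the related APOBEC3A deaminase screen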
PHOSPHO1 block: blocks human PHOSPHO1 phosphatase activity; recombinant PHOSPHO1, absorbance phosphatase assay; Q8TCT1; 1.1% of 290,000 active; inhibition, % at 13.3 µM; in the data active = inhibition above about 60%
Target sequence (Q8TCT1 whole entry, looked up): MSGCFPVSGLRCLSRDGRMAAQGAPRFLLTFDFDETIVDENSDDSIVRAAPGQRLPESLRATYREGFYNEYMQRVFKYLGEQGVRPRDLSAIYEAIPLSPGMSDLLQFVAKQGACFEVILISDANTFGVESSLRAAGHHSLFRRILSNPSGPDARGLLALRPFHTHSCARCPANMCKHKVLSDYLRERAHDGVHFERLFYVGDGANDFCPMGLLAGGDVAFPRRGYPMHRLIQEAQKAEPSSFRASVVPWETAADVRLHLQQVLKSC
rCAG RNA binder: binds r(CAG) RNA repeats | r(CAG) RNA repeat, TO-PRO-1 dye displacement fluorescence | inhibition, % at 3 µM | 1.3% of 370,000 active | AID 651821;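 active = inhibition above the plate cutoff, the mean of all test compounds on that plate plus 3 SD, cut at about 35% in these data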;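 note: higher means more dye released from RNA so lower well fluorescence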
APOBEC3A inh: human APOBEC3A DNA deaminase inhibition | P31941 | recombinant A3A, FAM/TAMRA ssDNA deamination fluorescence | inhibition, % at 20 µM | 0.41% of 330,000 active;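 active = at least 40% inhibition at 20 µM here, with at most 30% in a related deaminase screen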
Target sequence (P31941 whole entry, looked up): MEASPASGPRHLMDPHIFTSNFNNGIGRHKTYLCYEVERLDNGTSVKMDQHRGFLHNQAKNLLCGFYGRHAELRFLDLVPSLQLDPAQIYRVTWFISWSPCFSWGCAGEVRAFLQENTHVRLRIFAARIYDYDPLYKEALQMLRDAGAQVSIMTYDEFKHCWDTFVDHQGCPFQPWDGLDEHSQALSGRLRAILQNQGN
ALR H2O2 inh: inhibitors of human sulfhydryl oxidase ALR. inhibition, % (concentration not given with the values). P55789. 3.8% of 290,000 active. purified ALR, DTT oxidation, H2O2 HRP-luminol luminescence. AID 485317;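 active = mean replicate inhibition above about 79%, with every replicate also reaching it, limit read from the data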
Target sequence (P55789 whole entry, looked up): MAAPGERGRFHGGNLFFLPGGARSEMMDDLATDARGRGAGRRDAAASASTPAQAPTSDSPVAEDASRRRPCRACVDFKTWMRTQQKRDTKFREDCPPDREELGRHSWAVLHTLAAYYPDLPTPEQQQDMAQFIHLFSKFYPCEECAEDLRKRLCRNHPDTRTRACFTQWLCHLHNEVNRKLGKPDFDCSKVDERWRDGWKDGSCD
aDG glyco up: increases alpha dystroglycan glycosylation. Pro5-aDG cells, alpha-DG glycosylation AlphaScreen (IIH6); 0% Pro5, 100% B10-LARGE cell signal. activation, % at 10 µM. 0.22% of 360,000 active;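 active = activation of at least 8% versus controls, or a plate z-score of at least 8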;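 note: Pro5 are CHO cells carrying HIG-tagged alpha-DG that lacks glycosylation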
rCAG binder conf: r(CAG) RNA repeat binding, confirmation | shares compounds with rCAG RNA binder | inhibition, % at 3 µM | TO-PRO-1 dye displacement fluorescence | 70% of 4,300 active;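 active = inhibition above a per-plate cutoff, the mean inhibition of sample wells plus 3 SD, cut at about 35% in these data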;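 note: loss of TO-PRO-1 fluorescence as compound displaces dye from 1x1 AA loop RNA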
DNA CAG counter: disrupts DNA CAG TO-PRO-1 complex, flagging rCAG hits | shares compounds with rCAG RNA binder | d(CAG) DNA oligo TO-PRO-1 dye displacement, fluorescence | inhibition, % at 3 µM | 94% of 4,300 active | AID 652068;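 active = inhibition above its plate's cutoff, the mean test-well inhibition plus 3 SD, cut at about 4.8% in these data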;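 note: hits displace the dye from DNA and so lower well fluorescence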
Large screens that a line does not name were inactive (follow-up assays come after a bar, where shown). Only some compounds are listed: those with a hit (about 5.4% of all), similar ones and a draw of the others.

Cc1cc(C(=O)CSc2nc3ccccc3c(=O)n2C)c(C)n1Cc1ccc2c(c1)OCO2	none
Cc1ccc(S(=O)(=O)NN=Cc2c(O)ccc3ccccc23)cc1	rCAG RNA binder 41 (no result: A3G deaminase, PHOSPHO1 block, APOBEC3A inh, ALR H2O2 inh) | rCAG binder conf 46 | DNA CAG counter 15
COc1ccc(OCC(=O)Nc2cc(NC(=O)COc3ccc(OC)cc3)cc(C(=O)O)c2)cc1	rCAG RNA binder 37.6 | rCAG binder conf 51.7 | DNA CAG counter 16.7
Cc1ccc(S(=O)(=O)c2ccc([N+](=O)[O-])o2)cc1	none (no result: A3G deaminase, PHOSPHO1 block, APOBEC3A inh, ALR H2O2 inh)
Cc1cc(N2CCN(Cc3ccccc3)CC2)n2nc(C)nc2n1	none (no result: A3G deaminase, PHOSPHO1 block, APOBEC3A inh, ALR H2O2 inh, aDG glyco up)
C/C(=N\Nc1c(Cl)c(Cl)nc(C(=O)O)c1Cl)c1ccc(O)cc1	rCAG RNA binder 39.5 (no result: ALR H2O2 inh) | rCAG binder conf inactive | DNA CAG counter 4.5
C=CC[C@]12C[C@@]3(O[C@H](c4ccccn4)N=C3C[C@H](c3ccc(OC)cc3)[C@H]1C)N(C1CCN(Cc3ccccc3)CC1)C2=O	none (no result: A3G deaminase, PHOSPHO1 block, APOBEC3A inh, ALR H2O2 inh, aDG glyco up)
C[C@H]1NS(=O)(=O)c2cccc(Cl)c2O[C@@H]1c1ccccc1	none (no result: A3G deaminase, PHOSPHO1 block, APOBEC3A inh, ALR H2O2 inh, aDG glyco up)
O=C1CS(=O)(=O)N(Cc2ccc(F)cc2)c2ccccc21	rCAG RNA binder 41.3 (no result: PHOSPHO1 block, ALR H2O2 inh) | rCAG binder conf inactive | DNA CAG counter 4.5
COC(=O)Cn1c(=O)c2c(n(Cc3ccccc3)c1=O)N/C(=C/c1ccc(Br)cc1)C2=O	rCAG RNA binder 62 | rCAG binder conf 75 | DNA CAG counter 40
CCCCOCCCNC(=O)C[C@H]1C[C@@]2(C(=O)OC)C(=C[C@H](C3CCCC3)O[C@@H]2C)N(Cc2cccc3ccccc23)C1=O	none (no result: A3G deaminase, PHOSPHO1 block, APOBEC3A inh, ALR H2O2 inh, aDG glyco up)
Brc1ccccc1-c1nnc2sc(-c3ccc4c(c3)OCCO4)nn12	none
CSc1nnc(NC(=O)c2nc(S(=O)(=O)Cc3cccc(C)c3)ncc2Cl)s1	rCAG RNA binder 37 | rCAG binder conf inactive | DNA CAG counter 4.5
COc1cc(OC)c(NC(=O)c2cc3ccccc3cc2O)cc1Cl	rCAG RNA binder 34.9 (no result: A3G deaminase, PHOSPHO1 block, APOBEC3A inh, ALR H2O2 inh) | rCAG binder conf 46.6 | DNA CAG counter 22.5
C/C(=N\N=C(/N)SC1CC(=O)N(c2ccc(Br)cc2)C1=O)c1cccs1 (configuration not stated)	rCAG RNA binder 46.6 | rCAG binder conf 76.6 | DNA CAG counter 34.7
CCOc1ccccc1NC(=O)CCN1CCN(S(=O)(=O)c2ccc(Br)cc2)CC1	rCAG RNA binder 36.0 | rCAG binder conf inactive | DNA CAG counter inactive
COc1ccccc1Cc1c(-c2cccc(Br)c2)nc2ccc(Br)cn12	rCAG RNA binder 54 (no result: A3G deaminase, PHOSPHO1 block, APOBEC3A inh, ALR H2O2 inh) | rCAG binder conf inactive | DNA CAG counter 7.3
COc1ccccc1C(=O)Nc1ccc(C(=O)Nc2ccccc2C(=O)O)cc1	rCAG RNA binder 42.2 (no result: ALR H2O2 inh) | rCAG binder conf 59.8 | DNA CAG counter 20.4
Cc1ccc(N=C2CSC(=O)N2)cc1	none
O=C(CSc1nnc(-c2cccc(S(=O)(=O)N3CCCC3)c2)n1-c1ccccc1)Nc1ccc(C(=O)O)cc1	none
O=C(O)COc1ccccc1C=NNc1ccc([N+](=O)[O-])cc1S(=O)(=O)Nc1ccc(Cl)cc1	rCAG RNA binder 88 (no result: PHOSPHO1 block) | rCAG binder conf 91 | DNA CAG counter 69
O=S1(=O)c2ccc(N3CCCC3)cc2Oc2ccccc2CN1Cc1cn(Cc2cccc(C(F)(F)F)c2)nn1	none (no result: A3G deaminase, PHOSPHO1 block, APOBEC3A inh, ALR H2O2 inh, aDG glyco up)
COc1cc(CCc2ccccc2)c(C(=O)O)c(O)c1C/C=C(/C)CCC=C(C)C	rCAG RNA binder 93.5 (no result: PHOSPHO1 block, ALR H2O2 inh) | rCAG binder conf 82.0 | DNA CAG counter 46.7
O=C(Cc1csc(NC(=O)Nc2cccc(Cl)c2)n1)NCc1cccnc1	none (no result: PHOSPHO1 block, ALR H2O2 inh)
COc1ccccc1Cc1c(-c2ccc(Cl)cc2)nc2ccc(Br)cn12	rCAG RNA binder 42 (no result: A3G deaminase, PHOSPHO1 block, APOBEC3A inh, ALR H2O2 inh) | rCAG binder conf inactive | DNA CAG counter 6.8
O=C(NNC(=S)NC(=O)c1cccnc1)c1ccccc1	none
CCCN1C(=O)c2ccccc2NC1c1ccc(Cl)c(Cl)c1 (configuration not stated)	none
Clc1ccc(-c2nnc3n2N=C(c2ccc(-c4ccccc4)cc2)CS3)cc1	none (no result: A3G deaminase, PHOSPHO1 block, APOBEC3A inh, ALR H2O2 inh, aDG glyco up)
CC[n+]1c(C)sc2c3ccsc3ccc21	none
CCOC(=O)c1c(NC(=S)Nc2ccc(OC)cc2)sc2c1CCCCC2	none
O=C(Nc1cccc(S(=O)(=O)NC2=NCCCCC2)c1)c1cc(-c2ccco2)nc2ccccc12	rCAG RNA binder 34.8 | rCAG binder conf inactive | DNA CAG counter 15.7
Cc1ccc(C)c(S(=O)(=O)NNC(=O)c2sc(NS(=O)(=O)c3ccccc3)nc2C)c1	rCAG RNA binder 47 | rCAG binder conf inactive | DNA CAG counter 6.4
Oc1c(Br)cc(C=Nc2ccc3nc(-c4ccccc4)[nH]c3c2)c(O)c1Br	rCAG RNA binder 46 (no result: aDG glyco up) | rCAG binder conf 56 | DNA CAG counter 25
CC1(C)CC2CC(C)(CN2Cc2cccc([N+](=O)[O-])c2)C1 (configuration not stated)	none
CCOC(=O)C1CCN(c2nc(C)cc(C)c2C#N)CC1	none (no result: ALR H2O2 inh)
CCN(CC)S(=O)(=O)c1cc(NS(=O)(=O)c2cc(Cl)ccc2Cl)ccc1C	rCAG RNA binder 44 | rCAG binder conf 40 | DNA CAG counter 12
Cc1cccc(N2CCN(C(=S)c3ccccc3)CC2)c1	none
CN=c1scc(-c2ccccc2F)n1/N=C/c1ccc(O)c(O)c1O	rCAG RNA binder 41 (no result: A3G deaminase, APOBEC3A inh, ALR H2O2 inh) | rCAG binder conf 56 | DNA CAG counter 25
COc1cc(CNCCCN2CCOCC2)c(Br)cc1OCC(=O)Nc1ccccc1C	none
CCN(CC)S(=O)(=O)c1cc(C(=O)Nc2ccccc2C(=O)O)ccc1OC	rCAG RNA binder 37.3 | rCAG binder conf inactive | DNA CAG counter 6.6
COC(=O)[C@]12C[C@H](CC(=O)NCc3cccs3)C(=O)N(Cc3ccccc3)C1=C[C@H](COCc1ccccc1)O[C@@H]2C	none (no result: A3G deaminase, PHOSPHO1 block, APOBEC3A inh, ALR H2O2 inh, aDG glyco up)
CCSCc1nnc(SCC(=O)Nc2cccc(C(C)=O)c2)n1C	none
O=C(Nc1cc(Cl)cc(Cl)c1)N[C@@H]1CC[C@@H](CCNS(=O)(=O)c2cccc(F)c2)O[C@@H]1CO	none (no result: A3G deaminase, PHOSPHO1 block, APOBEC3A inh, ALR H2O2 inh)
O=C1CCC2(CCCCC2)N1	none (no result: A3G deaminase, PHOSPHO1 block, APOBEC3A inh, ALR H2O2 inh)
CCOC(=O)COc1ccc(C(C)c2ccc(NC(=O)OC(C)(C)C)cc2)cc1 (configuration not stated)	none (no result: A3G deaminase, PHOSPHO1 block, APOBEC3A inh, ALR H2O2 inh, aDG glyco up)
CCn1c(SCC(=O)Nc2ccc(C(=O)OC)cc2)nnc1-c1cccc(Cl)c1	none (no result: A3G deaminase, PHOSPHO1 block, APOBEC3A inh, ALR H2O2 inh, aDG glyco up)
